Laboratory results as given in PubChem BioAssay.
Active and inactive are the calls of the source.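 Rule for the calls, unless noted: active = thallium flux through the channel raised or lowered by more than 3 SD from vehicle-only wells, actives on both sides; inactive = the rest.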

Legend:
[1] = P. berghei load reduction in hepatocytes – cell-based, HepG2, luciferase luminescence, HepG2 viability, primary screen (AID 624349; in the data active = parasite load remaining mostly below about 12%, no sharp cut-off; inactive = mostly above about 10%;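 note: 100% = mean of DMSO negative control wells on the same plate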); settings: P. berghei liver stage in HepG2, luciferase luminescence, concentration not given here; parasite load remaining: stronger effect = lower value; viability: measured here: HepG2 viability without parasites
[2] = signal quenchers or enhancers, Cy5 substrate/SSB – biochemical, NIH Clinical Collection, E. coli SSB, artefact control for HCV NS3 helicase inhibitor project (AID 743268; call rule not given here); settings: Cy5-oligo bound E. coli SSB, fluorescence interference
[3] = system: Hepatitis C virus NS3 helicase; assay: blockers of NS3h binding to DNA – biochemical, fluorescence polarization, NIH Clinical Collection, primary screen (AID 743270; call rule not given here); settings: NS3 helicase binding to Cy5-dT15 DNA, stronger effect = higher value, concentration not given here
[4] = biological target: Single-stranded DNA-binding protein (Escherichia coli (strain K12)) (UniProt P0AGE0); assay: SSB-ssDNA binding inhibitors – biochemical, fluorescence polarization, NIH Clinical Collection, counter-screen for HCV NS3 helicase inhibitor project (AID 743271; in the data active = inhibition above about 28%); settings: E. coli SSB-DNA binding, stronger effect = higher value, concentration not given here
[5] = compounds distorting NS3 helicase fluorescence signal – biochemical, NIH Clinical Collection, artefact control for HCV NS3 helicase inhibitor project (AID 743272; call rule not given here;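 note: HCV NS3 helicase with a Cy5 labelled single stranded DNA probe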); settings: fluorescence interference counterscreen, HCV NS3 helicase assay; stronger effect = lower value
[6] = system: Neuropilin-2 / VEGF-C interaction (human); assay: small molecules blocking Neuropilin-2/VEGF-C interaction – biochemical, microplate binding format, z-score (AID 743281; call rule not given here); settings: microplate NRP2/VEGF-C binding assay; stronger effect = lower value
[7] = modulation of C. elegans fzo-1 (AID 1259413; call rule not given here;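 note: fzo-1 mutant C. elegans worms in liquid wells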); settings: C. elegans fzo-1 modulator screen, mean read-out; stronger effect = higher value
[8] = viability loss with induced miR-34 in A549 – imaging, A549 dox-inducible miR-34, nuclei and caspase counts, primary screen (AID 1347080;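 active = compounds whose cell count with miR-34 switched on is under 0.7 times the count with it off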); settings: A549 miR-34 inducible, Hoechst nuclei count, 48 h
[9] = galactose survival enhancers in mitochondrial complex I cybrids – cell-based, galactose medium, ATP luminescence, primary screen (AID 1645843;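 active = z-score of at least 1.8 in each of two replicates, scored against plate mean and spread of sample wells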;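 note: positive z means more ATP and so rescue of galactose-driven cybrid death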); settings: complex I mutant cybrid cells, 72 h, stronger effect = higher value
F380Y = assay: BK channel mutant inhibitors and activators – cell-based, U2OS BacMam, thallium flux, beta subunits, selectivity assay, profiling panel (AID 1259406); settings: U2OS BacMam BK variants, at 30 µM;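 note: initial slope of Thallos dye fluorescence rise after thallium is added; log ratio against the mean of 0.3% DMSO vehicle wells on the same plate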
F380Y/beta1 = assay: as above; settings: U2OS BacMam BK variants, at 30 µM
F380Y/beta2Delta = assay: as above; settings: U2OS BacMam BK variants, at 30 µM
F380Y/beta4 = assay: as above; settings: U2OS BacMam BK variants, at 30 µM
[10] = biological target: Calcium-activated potassium channel subunit alpha-1 (Homo sapiens) + Leucine-rich repeat-containing protein 26 (Homo sapiens) (UniProt Q12791+Q2I0M4); assay: as above; settings: U2OS BacMam BK variants, F380Y/Slo1WT/gamma1, at 30 µM
R275C = assay: as above; settings: U2OS BacMam BK variants, at 30 µM
R275C/beta1 = assay: as above; settings: U2OS BacMam BK variants, at 30 µM
R275C/beta2Delta = assay: as above; settings: U2OS BacMam BK variants, at 30 µM
R275C/beta4 = assay: as above; settings: U2OS BacMam BK variants, at 30 µM
R275C/Slo1WT/beta2 = assay: as above; settings: U2OS BacMam BK variants, at 30 µM
[11] = stronger effect = lower value, cell number ratio, induced over uninduced
[12] = measured here: relative caspase fold change +Dox/-Dox
[13] = measured here: total cells with miR-34 induction, stronger effect = lower value
[14] = measured here: total cells without miR-34 induction

Calcium-activated potassium channel subunit alpha-1 (Homo sapiens) + Leucine-rich repeat-containing protein 26 (Homo sapiens), sequence (Q2I0M4 whole entry, looked up, one chain of several): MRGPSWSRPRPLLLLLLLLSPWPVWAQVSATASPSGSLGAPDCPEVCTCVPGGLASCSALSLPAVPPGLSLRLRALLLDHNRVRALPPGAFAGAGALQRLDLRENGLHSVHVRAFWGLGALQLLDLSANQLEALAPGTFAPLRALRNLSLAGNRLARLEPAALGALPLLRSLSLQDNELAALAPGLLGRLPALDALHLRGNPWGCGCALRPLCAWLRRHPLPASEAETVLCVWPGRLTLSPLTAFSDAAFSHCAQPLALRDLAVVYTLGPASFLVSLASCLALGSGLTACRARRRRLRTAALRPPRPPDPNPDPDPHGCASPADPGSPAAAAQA

CN(CCO)CC(O)Cn1cnc2c1c(=O)n(C)c(=O)n2C (stereo not given) (tested in a mixture with another compound)
66.2%: viability [1]
5120: cell count [8, 14]
inactive: parasite load remaining [1] 65% | fluorescence ratio [2] 0.97 | inhibition [3] -0.22% | inhibition [4] 0.39% | fluorescence ratio [5] 0.94 | z-score [6] -0.276 | mean signal [7] 208 | fold change [8, 11] 1.72 | z-score [9] 0.47 | log fold change Tl+ flux (F380Y) 0.0136 | log fold change Tl+ flux (F380Y/beta1) 0.0124 | log fold change Tl+ flux (F380Y/beta2Delta) -0.0171 | log fold change Tl+ flux (F380Y/beta4) 0.017 | log fold change Tl+ flux [10] 0.0349 | log fold change Tl+ flux (R275C) -0.0477 | log fold change Tl+ flux (R275C/beta1) 0.0362 | log fold change Tl+ flux (R275C/beta2Delta) -0.03 | log fold change Tl+ flux (R275C/beta4) -0.00112 | log fold change Tl+ flux (R275C/Slo1WT/beta2) 0.00717
8830: cell count [8, 13]
0.852: fold change [8, 12]

Nc1nc(Cl)nc2c1ncn2[C@@H]1O[C@H](CO)[C@@H](O)[C@H]1O
inactive: parasite load remaining [1] 214% | fluorescence ratio [2] 1 | inhibition [3] 5.15% | inhibition [4] 7.6% | fluorescence ratio [5] 1 | z-score [6] 0.198 | mean signal [7] 269 | log fold change Tl+ flux (F380Y) -0.00984 | log fold change Tl+ flux (F380Y/beta1) -0.0372 | log fold change Tl+ flux (F380Y/beta2Delta) -0.0171 | log fold change Tl+ flux (F380Y/beta4) -0.000976 | log fold change Tl+ flux [10] -0.026 | log fold change Tl+ flux (R275C) 0.0386 | log fold change Tl+ flux (R275C/beta1) -0.0185 | log fold change Tl+ flux (R275C/beta2Delta) -0.0141 | log fold change Tl+ flux (R275C/beta4) 0.0509 | log fold change Tl+ flux (R275C/Slo1WT/beta2) -0.00662
40.5%: viability [1]

CCCCCN=C(N)NN=Cc1c[nH]c2ccc(OC)cc12
inactive: parasite load remaining [1] 0.065% | fold change [8, 11] 1.42 | z-score [9] -1.88 | log fold change Tl+ flux (R275C/beta2Delta) -0.0142
3.78%: viability [1]
active: log fold change Tl+ flux (F380Y) 0.707 | log fold change Tl+ flux (F380Y/beta1) 0.869 | log fold change Tl+ flux (F380Y/beta2Delta) 0.585 | log fold change Tl+ flux (F380Y/beta4) 0.841 | log fold change Tl+ flux [10] 0.468 | log fold change Tl+ flux (R275C) 0.229 | log fold change Tl+ flux (R275C/beta1) 0.839 | log fold change Tl+ flux (R275C/beta4) 0.743 | log fold change Tl+ flux (R275C/Slo1WT/beta2) 0.7
13: cell count [8, 14]
18.5: cell count [8, 13]
1.01: fold change [8, 12]

CO[C@H]1/C=C/O[C@@]2(C)Oc3c(C)c(O)c4c(O)c(c(C=NN5CCN(C)CC5)c(O)c4c3C2=O)NC(=O)/C(C)=C\C=C\[C@H](C)[C@H](O)[C@@H](C)[C@@H](O)[C@@H](C)[C@H](OC(C)=O)[C@@H]1C
inactive: parasite load remaining [1] 23.7% | inhibition [3] -3.18% | inhibition [4] 3.34% | fluorescence ratio [5] 0.87 | fold change [8, 11] 0.888 | z-score [9] -1.41 | log fold change Tl+ flux (F380Y) 0.0886 | log fold change Tl+ flux (F380Y/beta1) -0.0407 | log fold change Tl+ flux (F380Y/beta4) 0.0159 | log fold change Tl+ flux [10] -0.0449 | log fold change Tl+ flux (R275C) -0.067 | log fold change Tl+ flux (R275C/beta1) 0.00744 | log fold change Tl+ flux (R275C/beta2Delta) -0.0205 | log fold change Tl+ flux (R275C/beta4) 0.0765 | log fold change Tl+ flux (R275C/Slo1WT/beta2) -0.0151
2.93: fold change [8, 12]
94.3%: viability [1]
10300: cell count [8, 14]
active: fluorescence ratio [2] 0.107 | log fold change Tl+ flux (F380Y/beta2Delta) 0.125
9180: cell count [8, 13]

CNC(=O)Oc1ccc2c(c1)[C@]1(C)CCN(C)C1N2C (stereo not given in full)
1.81: fold change [8, 12]
10400: cell count [8, 13]
84.5%: viability [1]
inactive: parasite load remaining [1] 98.8% | fluorescence ratio [2] 1.1 | inhibition [3] 5.94% | inhibition [4] -0.1% | fluorescence ratio [5] 1.08 | z-score [6] -0.245 | mean signal [7] 259 | fold change [8, 11] 0.976 | z-score [9] -1.49 | log fold change Tl+ flux (F380Y) -0.0388 | log fold change Tl+ flux (F380Y/beta1) -0.0363 | log fold change Tl+ flux (F380Y/beta2Delta) -0.00825 | log fold change Tl+ flux (F380Y/beta4) 0.000651 | log fold change Tl+ flux [10] 0.0144 | log fold change Tl+ flux (R275C) -0.0205 | log fold change Tl+ flux (R275C/beta1) 0.00244 | log fold change Tl+ flux (R275C/beta2Delta) -0.0145 | log fold change Tl+ flux (R275C/beta4) 0.023 | log fold change Tl+ flux (R275C/Slo1WT/beta2) -0.0113
10600: cell count [8, 14]

Nc1ncnc2c1ncn2[C@@H]1O[C@H](CO)C[C@@H]1O
93.2%: viability [1]
inactive: parasite load remaining [1] 137% | fluorescence ratio [2] 0.96 | inhibition [3] -2.77% | inhibition [4] 2.21% | fluorescence ratio [5] 0.87 | z-score [6] -0.398 | mean signal [7] 230 | log fold change Tl+ flux (F380Y) 0.0402 | log fold change Tl+ flux (F380Y/beta1) 0.0107 | log fold change Tl+ flux (F380Y/beta2Delta) -0.0103 | log fold change Tl+ flux (F380Y/beta4) 0.0334 | log fold change Tl+ flux [10] 0.00963 | log fold change Tl+ flux (R275C) -0.0453 | log fold change Tl+ flux (R275C/beta1) -0.0213 | log fold change Tl+ flux (R275C/beta2Delta) 0.0189 | log fold change Tl+ flux (R275C/beta4) -0.00206 | log fold change Tl+ flux (R275C/Slo1WT/beta2) 0.0268

c1ccc(-c2ccccn2)nc1
9830: cell count [8, 13]
1.38: fold change [8, 12]
inactive: fold change [8, 11] 0.97 | z-score [9] 0.54 | log fold change Tl+ flux (F380Y) -0.0156 | log fold change Tl+ flux (F380Y/beta1) -0.0247 | log fold change Tl+ flux (F380Y/beta2Delta) 0.0286 | log fold change Tl+ flux (F380Y/beta4) 0.0375 | log fold change Tl+ flux [10] 0.0137 | log fold change Tl+ flux (R275C) 0.0175 | log fold change Tl+ flux (R275C/beta1) -0.0449 | log fold change Tl+ flux (R275C/beta2Delta) 0.0381 | log fold change Tl+ flux (R275C/beta4) -0.011 | log fold change Tl+ flux (R275C/Slo1WT/beta2) 0.000803
10100: cell count [8, 14]
